# Screening results (PubChem)
# This is a sample that favours compounds with a hit; in the whole collection about 2.5% have one here.
# GRK2 inh = compounds blocking aptamer binding on GRK2 – biochemical, human GRK2, bead flow cytometry, HTS, primary screen; FAM-aptamer displacement from GRK2; inhibition of aptamer binding, % at 10 µM; actives 0.59% (n = 330,000); AID 488847, 2010;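 active = inhibition of aptamer binding above 40%, roughly 3 SD of noise, on plates passing a quality check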;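 note: median bead fluorescence of bound FAM aptamer so fluorescent compounds give negative values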
# Target sequence (P25098 whole entry, looked up): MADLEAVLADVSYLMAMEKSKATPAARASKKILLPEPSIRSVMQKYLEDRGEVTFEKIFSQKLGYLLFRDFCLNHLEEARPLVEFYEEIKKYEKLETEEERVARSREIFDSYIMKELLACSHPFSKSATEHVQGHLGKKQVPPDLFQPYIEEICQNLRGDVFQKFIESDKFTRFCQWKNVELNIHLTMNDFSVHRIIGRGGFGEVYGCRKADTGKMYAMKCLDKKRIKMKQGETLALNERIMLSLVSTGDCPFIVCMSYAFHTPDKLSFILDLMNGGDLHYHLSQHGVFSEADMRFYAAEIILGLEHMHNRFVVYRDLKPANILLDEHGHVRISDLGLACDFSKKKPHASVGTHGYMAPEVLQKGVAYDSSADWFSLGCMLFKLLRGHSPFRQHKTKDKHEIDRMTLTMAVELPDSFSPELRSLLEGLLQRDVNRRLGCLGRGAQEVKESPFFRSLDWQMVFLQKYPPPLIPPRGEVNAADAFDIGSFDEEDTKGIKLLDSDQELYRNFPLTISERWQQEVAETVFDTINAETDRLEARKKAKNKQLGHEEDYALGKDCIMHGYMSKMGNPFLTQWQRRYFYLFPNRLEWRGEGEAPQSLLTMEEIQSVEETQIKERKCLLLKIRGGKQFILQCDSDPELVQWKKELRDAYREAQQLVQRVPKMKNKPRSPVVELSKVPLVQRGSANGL
# MEKK3 PB1 HTS = modulators of MEKK3-MEK5 PB1 binding, primary screen, biochemical, wildtype MEKK3, multiplex bead flow cytometry, Alexa488-MEK5; Mitogen-activated protein kinase kinase kinase 3 (Homo sapiens), Q99759; bead-based flow cytometry, Alexa488-MEK5 binding to MEKK3; actives lie on both sides; 0 = blocked by unlabeled MEK5, 100 = vehicle; binding response (% of control), % at 10 µM; actives 1.4% (n = 290,000); AID 1529, 2009;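 active = binding response more than 3 SD above or below the average of its plate-row segment, actives on both sides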;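 note: Alexa488 bead fluorescence after subtracting the streptavidin-only scavenger bead signal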
# MEKK2 mut-MEK5 = MEK5 binding signal on mutant MEKK2 PB1, primary screen, biochemical, multiplex bead flow cytometry, Alexa488-MEK5. percent response, % at 10 µM. AID 1530, 2009. actives 0.35% (n = 290,000). Alexa488-MEK5 binding to MEKK2 mutant; in the data active = percent response above about 24%, passing the limit was not always enough
# MEKK2 WT-MEK5 = modulators of MEK5 binding to wildtype MEKK2, primary screen, biochemical, multiplex bead flow cytometry, Alexa488-MEK5 | binding response (% of control), % at 10 µM | actives 1.1% (n = 290,000) | Mitogen-activated protein kinase kinase kinase 2 (Homo sapiens), Q9Y2U5 | Alexa488-MEK5 binding to MEKK2 WT; actives lie on both sides; in the data active = binding response below about 67% or above about 130%
# MEKK2wt confirm = modulators of MEK5 binding to wildtype MEKK2, confirmation, biochemical, single concentration, multiplex bead flow cytometry | actives 2.4% (n = 5,900) | Alexa488-MEK5 binding to MEKK2 WT; actives lie on both sides | shares compounds with MEKK3 PB1 HTS | binding response (% of control), % at 10 µM; in the data active = binding response below about 16% or above about 210%; inactive = in between
# MEKK2mut confirm = mutant MEKK2 PB1-MEK5 binding signal retest – biochemical, single concentration, multiplex bead flow cytometry, confirmation. percent response, % at 10 µM. shares compounds with MEKK3 PB1 HTS. Alexa488-MEK5 binding to MEKK2 mutant. actives 2% (n = 5,900); in the data active = percent response mostly above about 71%, no sharp cut-off; inactive = mostly below about 38%;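 note: higher means compound restores mutant binding toward wildtype level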
# MEKK3 confirm = MEKK3 wild-type PB1 binding to MEK5, inhibitors, confirmation, biochemical, bead multiplex flow cytometry, single concentration, wildtype; actives 1.8% (n = 5,900); Alexa488-MEK5 binding to MEKK3; stronger effect = lower value; AID 1894, 2009; shares compounds with MEKK3 PB1 HTS; binding response (% of control), % at 10 µM;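 active = binding response below 72% of control, or above a set upper limit, though filed actives all read lower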;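 note: 100% = DMSO only wells and 0% = binding blocked by excess unlabeled MEK5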
# * marks the source's active call; other numbers are inactive results; nt = no result given; [ ] = another dose, or the depositor's remark.
SMILES,GRK2 inh,MEKK3 PB1 HTS,MEKK2 mut-MEK5,MEKK2 WT-MEK5,MEKK2wt confirm,MEKK2mut confirm,MEKK3 confirm
COCCNC(=O)CN(c1cc(Cl)ccc1OC)S(=O)(=O)c1ccc(C)c([N+](=O)[O-])c1,2.0,128.0*,0.0,104.0,12.0*[inhibitor],-29.0,71.0*
CN(c1ccc(OCC(=O)Nc2nc(-c3ccccc3)cs2)cc1)S(=O)(=O)c1ccc(F)cc1,0.0,100.0,-1.0,99.0,nt,nt,nt
O=S(=O)(c1cccc2cccnc12)N1CCCCC1,1.0,104.0,5.0,105.0,nt,nt,nt
NC(=O)c1c(NC(=O)Cn2cc([N+](=O)[O-])cn2)sc2c1CCCC2,0.0,95.0,270.0*,nt,101.0,7.0,103.0
CCCCCCCCCn1ccc(=N)cc1,nt,131.0*,31.0,140.0*,112.0,6.0,104.0
CCCn1c(SCC(=O)NC(=O)Nc2ccc(C)cc2C)n[nH]c1=O,1.0,0.0*[inhibitor],-18.0,-5.0*[inhibitor],111.0,5.0,114.0
Cc1c(Cl)c([N+](=O)[O-])nn1CC(=O)Nc1c(C)n(C)n(-c2ccccc2)c1=O,0.0,103.0,2.0,104.0,nt,nt,nt
O=C(Nc1ccccc1)N(C1=NCCCCS1)c1ccccc1,0.0,98.0,2.0,99.0,nt,nt,nt
O=C(COC(=O)c1cccnc1Nc1ccccc1F)NCc1ccc2c(c1)OCO2,3.0,90.0,-4.0,89.0,nt,nt,nt
Cc1ccccc1N(CC(=O)NC1CCCC1)C(=O)C1(C)CC(=O)N=C2C=CC=CN21 (stereo not drawn),0.0,46.0*[inhibitor],-4.0,68.0,100.0,-4.0,100.0
COCc1cc(C)nc(SCC(=O)N2CCC(C)CC2)c1C#N,0.0,6.0*[inhibitor],-37.0,8.0*[inhibitor],112.0,7.0,106.0
CCN(CC)CCCNC(=S)N1CCN(c2nc(-c3ccc(F)cc3)cs2)CC1,0.0,110.0,27.0*,186.0*,143.0,31.0,107.0
COc1ccc(C2c3ccc4ccccc4c3Oc3ncn(CCN4CCOCC4)c(=N)c32)cc1OC (stereo not drawn),0.0,98.0,15.0,115.0,nt,nt,nt
CCCCN(CC)C(=O)Cc1ccc(Br)cc1,0.0,128.0*,0.0,105.0,95.0,5.0,104.0
CC1CCCCN1C(=O)c1ccccc1NC(=O)c1ccco1 (stereo not drawn),0.0,96.0,-1.0,97.0,nt,nt,nt
CC(=O)OCCNc1cc(N2CCN(C)CC2)c2noc3c2c1C(=O)c1ccccc1-3,nt,87.0,7.0,94.0,nt,nt,nt
O=C1c2ccccc2S(=O)(=O)N1CC(O)Cn1ccc2ccccc21 (stereo not drawn),14.0,97.0,81.0*,31.0*,87.0,-3.0,100.0
CCCSc1nnc(NC(=O)c2sc3nc(-c4cccs4)ccc3c2N)s1,11.0,98.0,-8.0,92.0,nt,nt,nt
COc1ccc([N+](=O)[O-])cc1NC(=O)CSc1ccc2ccccc2c1,0.0,148.0*,0.0,108.0,104.0,-2.0,103.0
CN1CCN(c2ccccc2NC(=O)c2cc3c(s2)-c2ccccc2OC3)CC1,0.0,101.0,21.0,146.0*,172.0,37.0,107.0
Cc1cc(C)c2cc(C#N)c(N3CCCN(C(=S)NCCCN(C)C)CC3)nc2c1,0.0,99.0,32.0*,120.0,119.0,3.0,99.0
CCN(CC)C(=O)CC(c1ccc2c(c1)OCO2)c1c(O)cc(OC)cc1OC (stereo not drawn),0.0,95.0,-5.0,97.0,nt,nt,nt
N=c1n(CCN2CCOCC2)c2ccccc2n1CC(=O)c1cccc([N+](=O)[O-])c1,1.0,12.0*[inhibitor],-19.0,22.0*[inhibitor],109.0,9.0,107.0
Cc1ccc(SCc2nc3ccccc3[nH]2)cc1,1.0,2.0*[inhibitor],-37.0,2.0*[inhibitor],104.0,8.0,106.0
COc1ccc2cc(/C=N/O)c(Cl)nc2c1,4.0,67.0*[inhibitor],-3.0,77.0,98.0,0.0,97.0
SMILES,GRK2 inh,MEKK3 PB1 HTS,MEKK2 mut-MEK5,MEKK2 WT-MEK5,MEKK2wt confirm,MEKK2mut confirm,MEKK3 confirm
Cc1ccc2nc(N(CCCN(C)C)C(=O)COc3ccc(Cl)cc3)sc2c1,0.0,109.0,44.0,180.0*,149.0,25.0,100.0
CCn1c(N2CCN(S(=O)(=O)c3ccc(OC)cc3)CC2)nc2ccccc21,1.0,106.0,3.0,108.0,nt,nt,nt
CC(C)CNC(=O)c1cc([N+](=O)[O-])ccc1N1CCOCC1,2.0,101.0,1.0,95.0,nt,nt,nt
O=C(N/N=C/c1ccc(Cl)cc1Cl)c1n[nH]c2c1CCCC2,1.0,128.0*,1.0,105.0,102.0,-4.0,103.0
CCc1cccc2c(N=O)c(O)[nH]c12,3.0,136.0*,0.0,110.0,108.0,8.0,105.0
COC(=O)C1=C(C)N=c2s/c(=C/c3ccoc3)c(=O)n2C1c1ccccc1 (stereo not drawn),2.0,95.0,-9.0,88.0,nt,nt,nt
O=C1c2cccc(OCC(=O)N3CCCc4ccccc43)c2CCN1Cc1ccc(F)cc1,6.0,104.0,-1.0,103.0,nt,nt,nt
N#CC1(C#N)C(c2ccccc2)OC23CCCCC2C1(C#N)C(=N)O3 (stereo not drawn),3.0,140.0*,-1.0,104.0,111.0,4.0,110.0
Cc1cc2c(nc1C)CCCN2C[C@@H](C)O/N=C1/[C@H]2CCn3c(=O)n(-c4ccccc4)c(=O)n3[C@H]2[C@H](O)[C@@H]2O[C@H]12,1.0,99.0,7.0,95.0,nt,nt,nt
CCC/C(C#Cc1cc(OC)cc(OC)c1)=C1/c2ccccc2C(=O)N1c1ccccc1,1.0,nt,nt,nt,nt,nt,nt
COc1cc(/C=C(\C#N)C(=O)Nc2ccccc2C(=O)O)cc(Cl)c1OC,4.0,43.0*[inhibitor],-17.0,56.0,106.0,6.0,106.0
O=C(Oc1coc(CSc2nnc(NC(=O)C3CC3)s2)cc1=O)c1c(F)cccc1F,2.0,64.0*[inhibitor],-1.0,84.0,102.0,5.0,107.0
CS(=O)(=O)c1nc2ccccc2n1Cc1ccccc1,3.0,98.0,-2.0,95.0,nt,nt,nt
CCN1CCN(C(=S)c2ccc(OCC(=O)NCc3ccccc3)cc2)CC1,1.0,99.0,-2.0,96.0,nt,nt,nt
COc1ccc(N=C2NC(=O)/C(=C/c3ccc(O)c(OC)c3)S2)cc1,0.0,146.0*,-1.0,107.0,102.0,-1.0,99.0
COc1cc(NC(=O)COc2cccc3c2OC(C)(C)C3)cc(OC)c1OC,4.0,nt,nt,nt,nt,nt,nt
CCN1CCN(c2ccc(S(=O)(=O)N3CCCCC3)cc2NC(=O)COc2ccc(F)cc2Cl)CC1,0.0,102.0,21.0,139.0*,131.0,18.0,103.0
